Measured values published in the supplement of paper PMC7724964.

T1: PPARG 233-505 Hormone_recep (domain begin residue: 233, domain end residue: 505), P37231
T1 chain: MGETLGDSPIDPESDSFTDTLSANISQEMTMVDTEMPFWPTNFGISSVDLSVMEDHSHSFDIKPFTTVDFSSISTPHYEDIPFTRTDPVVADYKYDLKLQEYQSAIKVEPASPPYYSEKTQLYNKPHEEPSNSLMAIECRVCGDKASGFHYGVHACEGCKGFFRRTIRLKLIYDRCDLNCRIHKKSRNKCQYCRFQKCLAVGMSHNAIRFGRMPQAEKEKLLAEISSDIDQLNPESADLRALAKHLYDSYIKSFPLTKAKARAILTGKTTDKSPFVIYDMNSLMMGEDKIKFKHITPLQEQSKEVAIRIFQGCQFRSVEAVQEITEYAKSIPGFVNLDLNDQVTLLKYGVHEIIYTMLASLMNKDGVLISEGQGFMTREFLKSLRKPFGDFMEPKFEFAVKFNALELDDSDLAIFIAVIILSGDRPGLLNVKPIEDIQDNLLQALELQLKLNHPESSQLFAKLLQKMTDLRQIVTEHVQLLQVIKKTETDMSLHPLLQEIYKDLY

T2: PUF60 460-559 RRM_3 (domain begin residue: 460, domain end residue: 559), Q9UHX1
T2 chain: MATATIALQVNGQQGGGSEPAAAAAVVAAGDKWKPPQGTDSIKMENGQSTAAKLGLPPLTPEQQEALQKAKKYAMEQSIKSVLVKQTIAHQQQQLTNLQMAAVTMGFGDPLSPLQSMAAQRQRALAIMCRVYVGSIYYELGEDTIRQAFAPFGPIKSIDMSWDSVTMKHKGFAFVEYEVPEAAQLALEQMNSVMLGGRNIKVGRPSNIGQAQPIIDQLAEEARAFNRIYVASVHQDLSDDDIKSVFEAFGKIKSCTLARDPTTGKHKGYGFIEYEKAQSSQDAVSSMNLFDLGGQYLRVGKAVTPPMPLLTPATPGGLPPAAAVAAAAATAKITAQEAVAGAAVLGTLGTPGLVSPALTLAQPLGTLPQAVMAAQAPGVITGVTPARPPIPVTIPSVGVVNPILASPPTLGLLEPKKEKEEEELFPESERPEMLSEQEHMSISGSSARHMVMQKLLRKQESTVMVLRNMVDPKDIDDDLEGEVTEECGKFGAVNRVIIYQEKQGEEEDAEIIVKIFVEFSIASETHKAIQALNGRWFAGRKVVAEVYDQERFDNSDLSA

T3: RAB5A 15-188 Ras (domain begin residue: 15, domain end residue: 188), P20339
T3 chain: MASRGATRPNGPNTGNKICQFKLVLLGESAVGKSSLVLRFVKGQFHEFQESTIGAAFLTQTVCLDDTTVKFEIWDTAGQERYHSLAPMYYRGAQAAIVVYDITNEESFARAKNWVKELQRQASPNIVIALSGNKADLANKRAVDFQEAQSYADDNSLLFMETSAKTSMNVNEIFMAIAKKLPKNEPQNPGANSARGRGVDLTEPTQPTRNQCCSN

T4: RALA 11-183 Ras (domain begin residue: 11, domain end residue: 183), P11233
T4 chain: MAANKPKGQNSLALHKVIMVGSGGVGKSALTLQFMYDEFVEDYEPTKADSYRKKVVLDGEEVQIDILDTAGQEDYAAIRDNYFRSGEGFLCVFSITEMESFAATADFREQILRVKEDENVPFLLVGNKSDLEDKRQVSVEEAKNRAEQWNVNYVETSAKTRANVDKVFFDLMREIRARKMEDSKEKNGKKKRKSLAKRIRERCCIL

T5: PPWD1 486-646 Pro_isomerase (domain begin residue: 486, domain end residue: 646), Q96BP3
T5 chain: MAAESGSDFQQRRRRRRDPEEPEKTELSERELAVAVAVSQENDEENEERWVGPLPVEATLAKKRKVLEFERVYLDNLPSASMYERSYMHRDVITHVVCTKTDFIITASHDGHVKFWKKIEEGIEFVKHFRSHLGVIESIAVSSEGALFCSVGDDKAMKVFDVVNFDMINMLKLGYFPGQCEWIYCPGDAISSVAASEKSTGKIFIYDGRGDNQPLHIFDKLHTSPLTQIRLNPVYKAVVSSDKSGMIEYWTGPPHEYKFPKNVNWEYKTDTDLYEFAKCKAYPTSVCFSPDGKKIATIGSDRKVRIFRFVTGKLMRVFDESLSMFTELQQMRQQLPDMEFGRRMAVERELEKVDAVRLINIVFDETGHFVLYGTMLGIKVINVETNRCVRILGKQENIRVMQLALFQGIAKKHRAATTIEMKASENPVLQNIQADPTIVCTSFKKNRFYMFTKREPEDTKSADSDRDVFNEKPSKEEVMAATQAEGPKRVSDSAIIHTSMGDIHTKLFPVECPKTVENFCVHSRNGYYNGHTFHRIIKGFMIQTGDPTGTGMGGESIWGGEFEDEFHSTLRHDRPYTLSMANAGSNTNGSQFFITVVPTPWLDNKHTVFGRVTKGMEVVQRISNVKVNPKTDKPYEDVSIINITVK


Each binder was assayed against RANBP1 39-170 Ran_BP1 (domain begin residue: 39, domain end residue: 170), P43487 (assay: phage ELISA signal ratio (GST-PRM binding over GST background); higher = stronger binding of peptide-phage to the PRM).
Chain of RANBP1 39-170 Ran_BP1 (domain begin residue: 39, domain end residue: 170), P43487 (P43487 whole entry, the tested form may be a part): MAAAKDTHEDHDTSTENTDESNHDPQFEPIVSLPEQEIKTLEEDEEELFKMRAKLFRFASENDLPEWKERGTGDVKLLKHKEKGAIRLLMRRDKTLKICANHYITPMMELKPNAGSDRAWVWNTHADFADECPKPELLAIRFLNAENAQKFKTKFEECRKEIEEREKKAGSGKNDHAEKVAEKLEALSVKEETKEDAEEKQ
Summary of the method: (§1)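 Five rounds of selection were carried out against human peptide recognition domains fused to the C-terminus of glutathione S-transferase (GST) and expressed in 96-well plates. The M13 phage library presented randomized hexadecapeptides, cysteine-free and glycine-flanked, on the gene-8 major coat protein. For each value, the phage ELISA signal on the GST-domain fusion was divided by the signal on GST alone.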

Q: How did the “phage ELISA signal ratio” value turn out when VSDMRGVPDSFMDVWD was run?
A: 5.06

Q: With GTEWWQQMALPPDVVV as the binder, how does the “phage ELISA signal ratio” value read?
A: 7.62

Q: For WLVPLPWEETWQNMSL, which “phage ELISA signal ratio” value is on record?
A: 5.79

Q: With WDMTLPVLTNHELAYL as the binder, how does the “phage ELISA signal ratio” value read?
A: 9.02

Q: With WDVALPQEIVWELADK as the binder, how does the “phage ELISA signal ratio” value read?
A: 7.66

Q: DHGWWMLNSNFLPVVP was tested. Which “phage ELISA signal ratio” value did it give?
A: 9.28

Q: With WELALPAEHHEHYWSN as the binder, how does the “phage ELISA signal ratio” value read?
A: 4.36

Q: WRMELPVQNHMEVMDL was tested. Which “phage ELISA signal ratio” value did it give?
A: 6.12

Q: With WEHLYPWMIPLPGTGV as the binder, how does the “phage ELISA signal ratio” value read?
A: 6.24

Q: YGMRLPEASQMETWFL was tested. Which “phage ELISA signal ratio” value did it give?
A: 6.18

Biological target: T1, PPARG 233-505 Hormone_recep (domain …
Assay: as above
Summary of the method: as §1

Q: Which “phage ELISA signal ratio” value does the source give for PESWWESWMMDHEWGS here?
A: 24.5

Q: With LHPMLTDMLAPNHMEV as the binder, how does the “phage ELISA signal ratio” value read?
A: 18.6

Biological target: T2, PUF60 460-559 RRM_3 (domain begin …
Assay: as above
Summary of the method: as §1

Q: Which “phage ELISA signal ratio” value does the source give for SRWDQQPGQWIKLSEN here?
A: 12

Q: WSSKWDVIDKDYGIMH was tested. Which “phage ELISA signal ratio” value did it give?
A: 7.28

Q: How did the “phage ELISA signal ratio” value turn out when TQGKWDMQPTDMHYLS was run?
A: 13.2

Q: NKWDMEHWDTEYRSPV was tested. Which “phage ELISA signal ratio” value did it give?
A: 4.03

Q: How did the “phage ELISA signal ratio” value turn out when MNWGEMWDVRDDQVMV was run?
A: 7.64

What follows are binders tested against PPIE 138-301 Pro_isomerase (domain begin residue: 138, domain end residue: 301), Q9UNP9 in the same assay as above.
Chain of PPIE 138-301 Pro_isomerase (domain begin residue: 138, domain end residue: 301), Q9UNP9 (Q9UNP9 whole entry): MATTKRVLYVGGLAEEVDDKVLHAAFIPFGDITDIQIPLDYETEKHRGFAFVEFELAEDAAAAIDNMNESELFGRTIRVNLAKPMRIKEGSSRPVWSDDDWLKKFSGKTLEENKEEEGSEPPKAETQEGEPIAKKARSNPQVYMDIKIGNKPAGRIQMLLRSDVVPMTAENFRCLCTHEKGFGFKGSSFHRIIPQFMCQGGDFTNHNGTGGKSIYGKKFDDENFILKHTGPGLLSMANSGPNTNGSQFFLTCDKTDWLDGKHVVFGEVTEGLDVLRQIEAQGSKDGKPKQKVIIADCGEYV
Summary of the method: as §1

Q: With VYDFIGPQPQTNMASI as the binder, how does the “phage ELISA signal ratio” value read?
A: 21.8

Q: With SDVYGPHAHPVHYQDE as the binder, how does the “phage ELISA signal ratio” value read?
A: 8.93

Q: With ESWGPMEQHSYTEQTE as the binder, how does the “phage ELISA signal ratio” value read?
A: 5.43

Q: ENHVPWVPEARWTTPQ was tested. Which “phage ELISA signal ratio” value did it give?
A: 7.51

Q: How did the “phage ELISA signal ratio” value turn out when EPTFGPQPQVFFSTNP was run?
A: 17

Q: For PMTWEMWQIDSAQQTV, which “phage ELISA signal ratio” value is on record?
A: 8.08

Q: How did the “phage ELISA signal ratio” value turn out when HEMFGPQEQSQHMMEW was run?
A: 4.73

Q: PLMMPPEPHWVVNLGI was tested. Which “phage ELISA signal ratio” value did it give?
A: 10.5

Biological target: T3, RAB5A 15-188 Ras (domain begin residue: …
Assay: as above
Summary of the method: as §1

Q: Which “phage ELISA signal ratio” value does the source give for WDLAEWEMIWQDYMNH here?
A: 5.62

Biological target: T4, RALA 11-183 Ras (domain begin residue: …
Assay: as above
Summary of the method: as §1

Q: With LTHEQMLWQLMDALSE as the binder, how does the “phage ELISA signal ratio” value read?
A: 19.4

Q: For LYQEVFEYQGWLCMDL, which “phage ELISA signal ratio” value is on record?
A: 32.5

Biological target: T5, PPWD1 486-646 Pro_isomerase (domain …
Assay: as above
Summary of the method: as §1

Q: With AVSWGPQWHDFQWALM as the binder, how does the “phage ELISA signal ratio” value read?
A: 8.34
